# From PubChem BioAssay
# HCMV antiviral = blocks human cytomegalovirus replication; actives 4.5% (n = 410,000); activity change, negative = inhibition, % at 57.5 µM; HFF cells, HCMV-luciferase reporter, 72 h; stronger effect = lower value; in the data active = activity change below about -60%; inconclusive = no clear call, values can overlap the other calls; inactive = above about -39%
#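 After 16 h attachment at 37C, HFF cells received test compound and HCMV-luciferase (1 PFU/cell); reporter luminescence read 72 h later, data normalized against buffer-only and known inhibitor Salinomycin.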
# Pf growth 48h = P. falciparum growth inhibition at 48 hours (one generation); Potency, µM (highest dose often 28.7 µM), for the others: at the highest dose activity change, negative = inhibition, hits mostly inhibitors; actives 5.9% (n = 310,000); P. falciparum luciferase growth in erythrocytes, 48 h; also: potency is read from the fitted curve at half-maximal effect
#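 In quantitative HTS format, infected erythrocytes bearing luciferase-reporter parasites were treated for a single generation at 37 C. Luminescence after adding detection reagent served as the growth measure.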
# Sm TGR block = blocks Schistosoma mansoni thioredoxin glutathione reductase; Q962Y6; purified TGR, DTNB reduction, TNB absorbance 405 nm; Potency, µM (series often up to 114 µM), for inactives: at the highest dose activity change, negative = inhibition, actives largely listed as inhibitors; actives 3% (n = 360,000); AID 485364; also: potency is read from the fitted curve at half-maximal effect; nearly all actives have a fitted effect of over 60% in size
#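 TGR 20 nM + NADPH 100 uM (dispensed conc.), cpd preinc 15 min RT; start with NADPH (500 uM addition) then DTNB (15 mM addition). Kinetic TNB absorbance, 405 nm filter. Four-parameter Hill fit across titration.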
# Pf growth 96h = P. falciparum growth inhibition at 96 hour, primary screen for plastid delayed-death inhibitors; P. falciparum luciferase reporter growth, 96 h; Potency, µM (top dose mostly 28.7 µM), for the others: top-dose activity change, negative = inhibition, hits mostly inhibitors; actives 6.9% (n = 320,000); AID 504834; also: potency is read from the fitted curve at half-maximal effect
#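 Two-generation exposure (96 h) targets delayed-death phenotype. Reporter parasites carrying integrated firefly luciferase, in red cells at 2% hematocrit and 0.05% parasitemia final, kept at 37 C, 5% CO2; luminescence loss indicates inhibition.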
# Giardia FBPA inh-1 = Giardia lamblia aldolase inhibition. A8B2U2. Potency, µM (highest dose often 59.6 µM), for inactives: at the highest dose activity, negative = inhibition, most hits filed as inhibitors. actives 0.71% (n = 290,000). purified Giardia FBPA; also: potency is read from the fitted curve at half-maximal effect; nearly all actives have a fitted effect of over 55% in size
# Target sequence (A8B2U2 whole entry, looked up): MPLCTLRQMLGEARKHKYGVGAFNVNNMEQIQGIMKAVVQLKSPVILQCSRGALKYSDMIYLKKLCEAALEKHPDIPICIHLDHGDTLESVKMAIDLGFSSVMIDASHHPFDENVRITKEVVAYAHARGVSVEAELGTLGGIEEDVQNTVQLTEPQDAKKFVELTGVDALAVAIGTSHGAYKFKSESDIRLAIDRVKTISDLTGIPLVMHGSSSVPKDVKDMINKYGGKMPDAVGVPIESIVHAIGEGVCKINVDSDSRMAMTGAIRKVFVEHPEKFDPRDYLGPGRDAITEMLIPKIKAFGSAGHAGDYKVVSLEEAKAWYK
#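 Giardia FBPA (40 nM reagent) was preincubated 10 min at RT with compound (up to 57.5 uM final), then substrate plus GAPDH/TPI/NAD/arsenate coupling system with diaphorase/resazurin was added; resorufin fluorescence (525/598 nm) was read after 20 min.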
# Giardia growth = inhibitors of Giardia lamblia growth | shares compounds with Giardia FBPA inh-1 | Giardia lamblia trophozoite growth inhibition | Potency, µM (doses to about 57.5 µM), inactives show at the highest dose activity change, negative = inhibition, actives largely listed as inhibitors | actives 5% (n = 1,500);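 also: potency is read from the fitted curve at half-maximal effect; trophozoites exposed to compound for 48 h at 37 °C; nearly all actives have a fitted effect of over 70% in size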
# Mammalian tox = toxic to mammalian cells in Giardia aldolase counter-screen; Potency, µM (doses to about 57.5 µM), without a hit: at the top dose viability change, negative = toxicity, usual class: inhibitors; shares compounds with Giardia FBPA inh-1; actives 4% (n = 1,500); mammalian cell viability counter-screen, qHTS;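 also: Chinese hamster ovary cells used as mammalian cytotoxicity surrogate; viability measured as cellular ATP by luminescence; potency is read from the fitted curve at half-maximal effect; compound exposure lasted 48 h before reading; nearly all actives have a fitted effect of over 60% in size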
# Giardia FBPA inh-2 = confirmation of Giardia fructose-bisphosphate aldolase inhibitors | purified Giardia aldolase enzyme activity, qHTS | shares compounds with Giardia FBPA inh-1 | Potency, µM (highest dose often 57.5 µM), inactives show at the highest dose activity change, negative = inhibition, actives largely listed as inhibitors | actives 5% (n = 1,500); also: potency is read from the fitted curve at half-maximal effect; nearly all actives have a fitted effect of over 45% in size
# Rabbit aldolase = selectivity test for Giardia aldolase inhibitors: rabbit aldolase | shares compounds with Giardia FBPA inh-1 | Rabbit muscle FBPA enzyme inhibition, selectivity counter-screen | Potency, µM (highest dose often 57.5 µM), inactives show at the top dose activity, negative = inhibition, hits mostly inhibitors | actives 4% (n = 1,500) | AID 2794; also: potency is read from the fitted curve at half-maximal effect; nearly all actives have a fitted effect of over 60% in size
# GAPDH counter = counter-screen for Giardia aldolase inhibitors: GAPDH coupling enzyme | shares compounds with Giardia FBPA inh-1 | GAPDH coupling enzyme counterscreen, biochemical, qHTS | Potency, µM (titrated, usually from 57.5 µM), for inactives: top-dose activity change, negative = inhibition, usual class: inhibitors | actives 6% (n = 1,500) | AID 2795; also: potency is read from the fitted curve at half-maximal effect; nearly all actives have a fitted effect of over 55% in size
# An asterisk follows results filed as active; ? = inconclusive; nt = not tested or not shown; [ ] = dose if it differs, or a comment. This is a sample that favours compounds with a hit; in the whole collection about 14% have one here. Unless noted, calls follow the shape of the dose curve; as a rule, active = well fitted curve in the direction sought with a large enough effect; inconclusive = small, poorly fitted or top-dose-only effect, or another doubt; inactive = no such curve, though single readings can be large; an effect the other way counts as inactive or inconclusive. % is scaled to controls: 0 for no effect and ±100 for the full control effect.
SMILES,HCMV antiviral,Pf growth 48h,Sm TGR block,Pf growth 96h,Giardia FBPA inh-1,Giardia growth,Mammalian tox,Giardia FBPA inh-2,Rabbit aldolase,GAPDH counter
CCOC(=O)C1=C(O)/C(=C/c2ccc(CNC(=O)C(=O)Nc3ccc(C)cc3)o2)N=C1C,8,nt,18µM*,33%,4.5µM*,?,?,-28%,-13%,6%
OCCN(Cc1ccccc1)CC1CCCCC1,-20,7%,4%,110%,?,nt,nt,nt,nt,nt
NC(=O)C1CCN(CC(=O)Nc2nccs2)CC1,10,50%,1%,-15%,3.5µM*,?,-6%,-25%,1%,14%
Cc1ccccc1N1CCN(CC(=O)Nc2nccs2)CC1,-17,-10%,0%,24%,11µM*,-15%,-4%,6%,6%,6%
COCc1nnc(NC(=O)c2ccc(S(=O)(=O)N3CCCc4ccccc43)cc2)o1,-78*,?,-14%,?,18µM*,1%[10.4 µM],-12%,-2%,11%,0%
Cc1nccn1CCOc1ccc(Cl)cc1,-7,2%,4%,38%,25µM*,-16%[10.4 µM],11%,0%,2%,8%
COCCN(C(=O)C1CCCO1)c1c(N)n(CC(C)C)c(=O)[nH]c1=O (centres undefined),24,-18%,-4%,-23%,nt,nt,nt,nt,nt,nt
CCN(CC)S(=O)(=O)c1ccc(C(=O)Nc2nnc(CSC)o2)cc1,-22,?,3%,?,16µM*,18µM*,-5%,6%,10%,7%
CCc1ccc(-c2cc(C(=O)Nn3cnnc3)c3ccccc3n2)cc1,20,nt,5%,?,-13%,nt,nt,nt,nt,nt
O=[N+]([O-])c1cccc(COc2cccc(CN3CCCCC3)c2)c1,-11,nt,nt,nt,nt,nt,nt,nt,nt,nt
CC(=O)N1CCN(c2c(F)c(F)c(C(F)(F)F)c(F)c2F)CC1,-61*,11%,18%[57.1 µM],-11%,3%,nt,nt,nt,nt,nt
CC1=NN(c2ccccc2)C(=O)C1N=Nc1cccc(O)c1 (centres undefined),211,104%,-19%,74%,10µM*,?,3%,4%,-3%,1%
c1ccc(N/N=C(\Cc2nc3ccccc3[nH]2)c2ccccc2)cc1,31,-86%,-2%,?,-4%,nt,nt,nt,nt,nt
Cc1ccc(C(=O)C(C)OC(=O)c2ccccc2[N+](=O)[O-])cc1 (centres undefined),9,272%,-1%,0%,-6%,nt,nt,nt,nt,nt
Cc1cc(S(=O)(=O)N2CCCOC2CNC(=O)C(=O)NCc2cccs2)ccc1F (centres undefined),20,-13%,-2%,?,nt,nt,nt,nt,nt,nt
COc1ccc(C(=O)c2cccc(C(=O)c3ccc(OC)c(C)c3)c2)cc1C,32,0%,-14%,1%,9%,nt,nt,nt,nt,nt
CCCn1nnc(NC(=S)NC(=O)/C=C/c2ccco2)n1,-34,23%,7.1µM*,1%,16µM*,7%,6%,-3%,2%,12%
CCC(COC(=O)NC)NC(=O)Oc1cccc(C)c1 (centres undefined),-9,-1%,9%,?,nt,nt,nt,nt,nt,nt
CNCCCNC(=O)c1ccc(/C=N/O)nc1,-38,-9%,-35%,167%,16µM*,60%,-6%,1%,8%,4%
COc1cc(C2CC(=O)N3CN(Cc4ccco4)CSC3=C2C#N)ccc1OCc1ccccc1 (centres undefined),112,nt,0%,?,?,nt,nt,nt,nt,nt
CCN(CC(=O)Nc1ccc(NC(C)=O)cc1)C(=O)c1ccc(Sc2nncn2C)c([N+](=O)[O-])c1,-26,nt,nt,nt,nt,nt,nt,nt,nt,nt
